Rows were chosen to be rich in hits. Some 2.7% of all compounds tested hit in one or more screens of this group.
CHT inh = inhibits the human high affinity choline transporter | hit rate 0.86% among 310,000 | Q9GZV3 | CHT-expressing cells, membrane potential dye, choline response; hits give low values | B-score at 10 µM;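 active means B-score over 3 SD under the library average, and starting fluorescence ratio not unusually high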;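 further: choline stimulus applied at its EC90 after an EC20 pre-addition; B-score computed on integrated fluorescence ratio after choline addition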
IDE act = activators of human insulin-degrading enzyme in cells. P14735. HEK cells, FAbeta-B cleavage, fluorescence polarization; 0% vehicle, 100% cell-free pure enzyme wells. activation, % at 5.96 µM. hit rate 0.073% among 340,000. AID 493087;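 active means activation above the mean of all tested compounds plus 3 SD, set per screening campaign, cut at about 17% in these data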
TMEM16A act = activates or potentiates the mouse TMEM16A chloride channel | Q8BHY3 | HEK293 TMEM16A/YFP-H148Q/I152L, iodide quench fluorescence; hits give low values | B-score at 10 µM | hit rate 0.3% among 340,000;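 active means fluorescence-ratio B-score plate-corrected deviation score at least 3 library SD below zero, with starting fluorescence score within 5 deviations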;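 further: channel opened by trigger with iodide after compound preincubation; score built on the fluorescence ratio of max minus min over baseline; more negative score means more quench and so TMEM16A activation or potentiation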
IDE cell inh = inhibits human insulin-degrading enzyme in HEK cells; hit rate 0.41% among 320,000; inhibition, % at 5.59 µM; FAbetaB cleavage, fluorescence polarization;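 active means percent inhibition above the average of all tested compounds plus 3 SD, set per screening campaign, cut at about 16% in these data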;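 further: IDE supplied by intact live HEK cells; FP after avidin binding of uncleaved biotin substrate so inhibition keeps polarization high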
CHT allo act = human CHT allosteric activation | Q9GZV3 | CHT-expressing cells, membrane potential dye, choline EC20; hits give high values; LV-AA mutant CHT in HEK293 cells | B-score at 10 µM | hit rate 0.49% among 310,000 | AID 488977;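 active means initial fluorescence not abnormally high and integrated response B-score, plate-corrected, over 3 SD above library mean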
TMEM16A inh = mouse TMEM16A channel inhibition, primary screen; Q8BHY3; HEK293 TMEM16A/YFP iodide influx fluorescence, ionomycin; normalized B-score (activity score, 25-100; higher = stronger inhibition) at 10 µM; hit rate 1.2% among 310,000; AID 588511;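 active means ratio plate-corrected score three or more library SD toward inhibition, starting fluorescence score within five deviations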;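 further: score derived from kinetic fluorescence span divided by baseline fluorescence per well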
TMEM16A reconf = re-confirmation of mouse TMEM16A chloride channel inhibitors; shares compounds with TMEM16A inh; HEK293 TMEM16A/YFP-H148Q, iodide quench fluorescence; ionomycin added to raise cell calcium; inhibition, % at 10 µM; hit rate 39% among 2,300; AID 652189;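 active means mean duplicate percent inhibition, scaled so buffer wells are 0 and the reference blocker 100, over three buffer SD above buffer mean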
HEK293 Ca mobil = counter-screen for TMEM16A inhibitors: effect on calcium mobilization; shares compounds with TMEM16A inh; TMEM16A/YFP HEK293, Fluo4 calcium mobilization; calcium response (% of ionomycin), % at 10 µM; hit rate 2% among 2,300;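 active means duplicate-averaged calcium signal over 20% of the ionomycin maximum, relative to buffer baseline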;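 further: each well's signal is peak minus trough fluorescence divided by its pre-addition baseline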
YFP-HEK293 quench = counter-screen for TMEM16A inhibitors: effect in parental YFP-HEK293 cells; 2,300 tested, under 10 active; iodide YFP quench, ionomycin; YFP ratio F(max-min)/F0 at 10 µM; shares compounds with TMEM16A inh;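 active means yellow fluorescent protein signal ratio exceeding the buffer control mean by over 5 SD of those controls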;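 further: ratio is mean of duplicate wells from kinetic YFP trace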
ClC-1 inh = selectivity of TMEM16A inhibitors: inhibition of rat ClC-1 chloride channel; shares compounds with TMEM16A inh; CHO ClC-1-YFP, iodide influx fluorescence quench; iodide control reads 0, buffer control 100; ratio percent, % at 10 µM; 2,300 tested, under 10 active;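 active means duplicate-mean ratio percent above the mean of iodide-only control wells, which defines zero, plus 5 of their SD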;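 further: higher percent means stronger block of ClC-1 iodide influx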
Large screens that a line does not name were inactive (follow-up assays come after a bar, where shown).

COc1ccc(NC(=O)Nc2cccc3c2O[C@H](CN(C)Cc2ccc(-c4ccccc4)cc2)[C@@H](C)CN([C@H](C)CO)C3=O)cc1	none (no result: CHT inh, CHT allo act, TMEM16A inh)
O=C(Nc1ccncc1)C1CCN(S(=O)(=O)c2ccc(Cl)cc2)CC1	none
C=CCOc1ccc(/C=C2\SC(=S)N(NS(=O)(=O)c3ccc(C)cc3)C2=O)cc1	TMEM16A inh 100 | TMEM16A reconf 72% | HEK293 Ca mobil inactive | YFP-HEK293 quench inactive | ClC-1 inh inactive
c1ccc(Cn2ccc(-c3cnc(-c4ccccc4)s3)n2)cc1	TMEM16A inh 100 | TMEM16A reconf 45.0% | HEK293 Ca mobil inactive | YFP-HEK293 quench inactive | ClC-1 inh inactive
CCOC(=O)CCCCCC(=O)Nc1ccc2c(c1)CC(=O)N([C@H](C)CO)C[C@H](C)[C@H](CN(C)S(=O)(=O)c1ccc(OC)cc1)O2	none (no result: CHT inh, CHT allo act, TMEM16A inh)
CC(=O)c1cccc(NS(=O)(=O)c2ccc(-c3cnc(C4CC4)o3)cc2)c1	TMEM16A inh 25 | TMEM16A reconf 16.5% | HEK293 Ca mobil inactive | YFP-HEK293 quench inactive | ClC-1 inh inactive
CC(Oc1ccc(Cl)cc1Cl)c1nc(-c2ccc(NC(=O)c3cccnc3)cc2)no1 (centres undefined)	TMEM16A inh 25 | TMEM16A reconf inactive | HEK293 Ca mobil inactive | YFP-HEK293 quench inactive | ClC-1 inh inactive
CN1/C(=C/C(=O)CSc2ccccc2C(=O)O)C(C)(C)c2ccccc21	none
COC(=O)C1C2CCCCC1C(=O)O2 (centres undefined)	none (no result: CHT inh, IDE cell inh, CHT allo act, TMEM16A inh)
CC(C)Cc1ccc(C(C)C(=O)Nc2cccnc2)cc1 (centres undefined)	TMEM16A inh 25 | TMEM16A reconf 52% | HEK293 Ca mobil inactive | YFP-HEK293 quench inactive | ClC-1 inh inactive
CC1CC(C)CN(C(=O)C2CCN(S(=O)(=O)c3c(Cl)cccc3Cl)CC2)C1 (centres undefined)	none
CCCCc1c(O)c2ccccc2[nH]c1=O	none
COc1cc(CN(C)CC(=O)c2[nH]c(C)c(C(C)=O)c2C)ccc1OC(F)F	TMEM16A inh 25 | TMEM16A reconf 17% | HEK293 Ca mobil inactive | YFP-HEK293 quench inactive | ClC-1 inh inactive
CN=C1S/C(=C\c2ccc(O)c(Br)c2)C(=O)N1C	TMEM16A inh 25 (no result: CHT inh, CHT allo act) | TMEM16A reconf inactive | HEK293 Ca mobil inactive | YFP-HEK293 quench inactive | ClC-1 inh inactive
N#CCCCSc1nnc(CSc2nc3ccccc3s2)n1-c1ccccc1	none
CCNc1ccc2noc3c2c1C(=O)c1ccccc1-3	none
Cc1cc(C(=O)Cn2nnc(-c3ccc(Cl)cc3)n2)c(C)n1CC1CCCO1 (centres undefined)	TMEM16A inh 25 | TMEM16A reconf 22% | HEK293 Ca mobil inactive | YFP-HEK293 quench inactive | ClC-1 inh inactive
CCn1cc(C(=O)NCc2ccccn2)c(=O)c2cc(F)c(N3CCN(C)CC3)cc21	none | TMEM16A reconf inactive | HEK293 Ca mobil inactive | YFP-HEK293 quench inactive | ClC-1 inh inactive
COc1ccc2c(c1OC)C(=O)OC2	none
CCn1cc(C(=O)NCCc2ccccc2)c(=O)c2cc(F)c(N3CCN(C)CC3)cc21	none
Cc1cc(=O)n(C)c(=O)n1CCCCCOc1cccc([N+](=O)[O-])c1	none
COCCn1c(-c2ccc(Br)cc2)csc1=Nc1cccnc1	TMEM16A inh 25 | TMEM16A reconf 33.5% | HEK293 Ca mobil inactive | YFP-HEK293 quench inactive | ClC-1 inh inactive
CCOc1ccccc1NC(=O)C(OC(=O)c1ccc(CC)cc1)c1ccccc1 (centres undefined)	none
CCOC(=O)NC(=O)CSc1nc2ccc([N+](=O)[O-])cc2[nH]1	none
N#CC1(Cc2ccccc2)c2ccccc2C=CN1C(=O)c1ccccc1 (centres undefined)	TMEM16A inh 100 | TMEM16A reconf inactive | HEK293 Ca mobil inactive | YFP-HEK293 quench inactive | ClC-1 inh inactive
CCOc1ccc(NC(=O)C2CCC(C)(C(=O)O)C2(C)C)cc1 (centres undefined)	TMEM16A inh 25 | TMEM16A reconf inactive | HEK293 Ca mobil inactive | YFP-HEK293 quench inactive | ClC-1 inh inactive
CC1CN(C(=O)COC(=O)Cc2c(Cl)cccc2Cl)CC(C)O1 (centres undefined)	none (no result: CHT inh, CHT allo act, TMEM16A inh)
O=C(CSCc1ccccc1Cl)NN=C1CCCCCC1	none
CC1(C)C[C@@H]2C[C@@](C)(CN2C(=O)c2cc(COc3cccc(C(F)(F)F)c3)on2)C1	TMEM16A inh 25 | TMEM16A reconf inactive | HEK293 Ca mobil inactive | YFP-HEK293 quench inactive | ClC-1 inh inactive
Cc1ccccc1C(=O)N1CCN(c2ccc(NC(=O)c3ccco3)cc2Cl)CC1	TMEM16A inh 100 | TMEM16A reconf inactive | HEK293 Ca mobil inactive | YFP-HEK293 quench inactive | ClC-1 inh inactive
COC(=O)c1ccc(CSc2nc(C(F)(F)F)c3c(c2C#N)CCC3)o1	TMEM16A inh 100 | TMEM16A reconf inactive | HEK293 Ca mobil inactive | YFP-HEK293 quench inactive | ClC-1 inh inactive
Cc1ccc(S(=O)(=O)N2CCC(C(=O)OCc3ccccc3)CC2)cc1C	TMEM16A inh 25 | TMEM16A reconf inactive | HEK293 Ca mobil inactive | YFP-HEK293 quench inactive | ClC-1 inh inactive
CCc1cc(C(=O)NNC(=S)NCc2ccccc2)cs1	none
O=C(CCc1ccc(S(=O)(=O)NCCc2ccccc2)cc1)N1CCN(Cc2ccc3c(c2)OCO3)CC1	TMEM16A inh 25 | TMEM16A reconf inactive | HEK293 Ca mobil inactive | YFP-HEK293 quench inactive | ClC-1 inh inactive
COc1cc(NS(=O)(=O)c2ccc(N/C=C(\C#N)c3nc4cc(Cl)ccc4o3)cc2)nc(OC)n1	TMEM16A inh 100 | TMEM16A reconf inactive | HEK293 Ca mobil inactive | YFP-HEK293 quench inactive | ClC-1 inh inactive
CC(C)CC(=O)NC(=S)NNC(=O)c1ccc([N+](=O)[O-])cc1	none
O=C(N/N=C/c1c[nH]c2ccccc12)C1CC1c1ccccc1 (centres undefined)	TMEM16A inh 25 | TMEM16A reconf 46% | HEK293 Ca mobil inactive | YFP-HEK293 quench inactive | ClC-1 inh inactive
NC(=O)c1c(NC(=O)C2CC=CCC2C(=O)O)sc2c1CCCCC2 (centres undefined)	none
O=C1OC(c2ccccc2)=N/C1=C/c1cccc(OC(=O)c2cccs2)c1	TMEM16A inh 25 | TMEM16A reconf inactive | HEK293 Ca mobil inactive | YFP-HEK293 quench inactive | ClC-1 inh inactive
